Experimental findings from the supplement of paper PMC6522484 are described below.

± gives the standard deviation of the averaged measurements.

The subject of test [1] is DLD1. The test is described as follows: cell viability (CellTiter-Glo) relative to plate median (fraction of plate median); higher = more viable cells. The note with it: 5 µM; treatment time 24 h; reporter: 7TFP. Put shortly: (§1)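 Stable lentiviral TCF/Wnt firefly luciferase reporters (7TFP or TCF4/Wnt) were present in the colorectal cancer cell lines used. These cells received library compounds at a final 5 µM for 24 h, and parallel plates were read for firefly luciferase or CellTiterGlo luminescence. Each well was normalised to the plate median, and the value reported is the mean of two independent replicates.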

Test [2] has as its system HCT116. The test is described as above. To be noted: 5 µM; treatment time 24 h; reporter: TCF4/Wnt. In short, it runs like this: as §1
The test system of test [3] is SW480. The test is described as above. To be noted: 5 µM; treatment time 24 h; reporter: 7TFP. In short, it runs like this: as §1
Test [4] deals with DLD1. The test is described as follows: TCF/Wnt firefly luciferase reporter signal relative to plate median (fraction of plate median); higher = higher Wnt reporter signal. The note with it: 5 µM; treatment time 24 h; reporter: 7TFP. Put shortly:
as §1
On the technique in general: A reporter such as luciferase makes a cellular process visible.

In test [5] the test system is SW480. Described as above. The note with it: 5 µM; treatment time 24 h; reporter: 7TFP. In short, it runs like this: as §1

On to `O=C(c1ccc(OCCN2CCCCC2)cc1)c1c(-c2ccc(O)cc2)sc2cc(O)ccc12`, for which the cell viability in test [1] came out at 0.933; in test [2], 1.01 ± 0.1; in test [3], 0.938 ± 0.066. Also, the entries for the “TCF/Wnt firefly luciferase reporter signal” value in test [4] and in test [5] were 0.879 ± 0.0042 and 0.926 ± 0.078, respectively.

With `Cc1ccc(=O)n(-c2ccccc2)c1`, the cell viability in test [1] amounted to 0.911 ± 0.041; in test [2], 0.866 ± 0.096; in test [3], 0.945 ± 0.014. Also, the “TCF/Wnt firefly luciferase reporter signal” value in test [4] worked out at 0.952 ± 0.17; in test [5], 1.08 ± 0.14.

As for `O=c1cc(-c2ccc(O)cc2)oc2ccc(O)cc12`, the cell viability is 1.11 ± 0.11 in test [1], 1.1 ± 0.099 in test [2] and 1.035 ± 0.0071 in test [3]. Also, the “TCF/Wnt firefly luciferase reporter signal” value in test [4] is 1.03 ± 0.11; in test [5], 1.125 ± 0.0071.

Take `Cc1ccc2c(Cl)cc(Cl)c(O)c2n1`: the cell viability in test [1] came out at 1.01 ± 0.021; in test [2], 1.01 ± 0.15; in test [3] it was 1.07. In addition, the “TCF/Wnt firefly luciferase reporter signal” value in test [4] came out at 1.06 ± 0.22; in test [5] it was 1.04 ± 0.067.

With `CC1=C(/C=C/C(C)=C/C=C/C(C)=C/C=C/C=C(C)/C=C/C=C(C)/C=C/C(=O)[C@]2(C)C[C@@H](O)CC2(C)C)C(C)(C)C[C@H](O)C1`, the cell viability in test [1] stood at 0.98 ± 0.057; in test [2] it was 0.966 ± 0.1; in test [3], 0.997 ± 0.033. Moreover, the “TCF/Wnt firefly luciferase reporter signal” value in test [4] was found to be 0.947 ± 0.058; in test [5], 1 ± 0.051.

Regarding `CC(C)C1=C2[C@H]3CCC4[C@@H]5[C@H](O[C@@H]6OC[C@@H](O)[C@H](O[C@@H]4O)C65O)[C@]3(C)CC[C@@]2(C)CC1` (stereo not given in full), the values for the cell viability in test [1], in test [2] and in test [3] were 0.915 ± 0.067, 0.862 ± 0.11 and 0.938 ± 0.011, respectively. Also, the “TCF/Wnt firefly luciferase reporter signal” value was 0.873 ± 0.014 in test [4] and 0.968 ± 0.045 in test [5].

For `COc1ccc([C@H]2COc3c(ccc(O)c3OC)C2)c(OC)c1O`, the cell viability in test [1] is 1.01 ± 0.038; in test [2], 0.95 ± 0.052; in test [3], 1.03 ± 0.014. Also, the “TCF/Wnt firefly luciferase reporter signal” value in test [4] was determined as 0.987 ± 0.13; in test [5] it was 0.878 ± 0.069.

Consider `O=C(OCc1ccccc1)c1ccccc1`, for which the cell viability in test [1] came to 1.03 ± 0.035; in test [2], 0.996 ± 0.062; in test [3], 0.928 ± 0.029. The “TCF/Wnt firefly luciferase reporter signal” value in test [4] was determined as 0.954 ± 0.14; in test [5], 0.999 ± 0.1.

Regarding `CN1[C@@H](CC(=O)c2ccccc2)CCC[C@H]1C[C@H](O)c1ccccc1`, the figures for the cell viability in test [1], in test [2] and in test [3] were 1.1 ± 0.13, 0.987 ± 0.061 and 1.05 ± 0.021, respectively. For the same molecule, the “TCF/Wnt firefly luciferase reporter signal” value in test [4] is 0.998 ± 0.032; in test [5] it was 1.04 ± 0.098.

For the molecule `CCC[C@@H]1C[C@@H](C(=O)N[C@@H]([C@H]2O[C@H](SC)[C@H](O)[C@@H](O)[C@H]2O)[C@@H](C)O)N(C)C1`, the cell viability was determined as 1.05 ± 0.12 in test [1], 1.03 ± 0.021 in test [2] and 1.035 ± 0.0071 in test [3]. The “TCF/Wnt firefly luciferase reporter signal” value in test [4] came out at 0.934 ± 0.015; in test [5] it was 1.04 ± 0.083.

In the case of `C[C@@H]1OC(=O)C2=C1O[C@@H]1[C@@H](O)[C@]3(O)CCCC[C@H]3[C@](C)(C2=O)[C@@H]1C` [Dihydrotetrodecamycin], the cell viability in test [1] came out at 1.08 ± 0.057; in test [2], 1.05 ± 0.071; in test [3], 1.065 ± 0.0071. Moreover, the “TCF/Wnt firefly luciferase reporter signal” value in test [4] is 1.08 ± 0.15; in test [5] it was 1.04 ± 0.069.

For `COc1cc(C/C=C/c2ccccc2)c(OC)cc1O`, the cell viability in test [1] was 1.02 ± 0.055; in test [2], 1.06 ± 0.093; in test [3], 1.03 ± 0.042. Besides, the “TCF/Wnt firefly luciferase reporter signal” value is 1.05 ± 0.22 in test [4] and 1.04 ± 0.035 in test [5].

Regarding `NC[C@H]1O[C@H](O[C@H]2[C@H](O[C@@H]3O[C@H](CO)[C@@H](O)[C@H]3O)[C@@H](O)[C@H](N)C[C@@H]2N)[C@H](N)[C@@H](O)[C@@H]1O`, the cell viability in test [1] was 0.955 ± 0.018; in test [2], 0.996 ± 0.0014; in test [3], 0.962 ± 0.0014. For the same molecule, the “TCF/Wnt firefly luciferase reporter signal” value was found to be 1.04 ± 0.057 in test [4] and 0.994 ± 0.023 in test [5].

Consider `CC(C)=CCC[C@](C)(O)C1CC=C(C)CC1` (stereo not given in full), for which the cell viability in test [1] was 1.04 ± 0.063; in test [2] it was 0.973 ± 0.081; in test [3], 1.1 ± 0.085. For the same molecule, the “TCF/Wnt firefly luciferase reporter signal” value was 1.03 ± 0.014 in test [4] and 0.996 ± 0.076 in test [5].
